Eight molecules from PubChem BioAssay (Tox21) can be followed below.

The structures appear in SMILES notation. A number with no mark means an inactive call. Results filed as inconclusive are left out. Calls of active or inactive are those of the source. Unless noted, calls follow the shape of the dose curve; as a rule, active = well fitted curve in the direction sought with a large enough effect in the repeat runs; inconclusive = weak or mixed curves; inactive = no such curve, though single readings can be large; an effect the other way counts as inactive or inconclusive.

In test [1] the target is Progesterone receptor (Homo sapiens) (UniProt P06401). The test can be described thus: qHTS assay to identify small molecule agonists of the progesterone receptor (PR) signaling pathway (AID 1346784; calls by dose curve; also: nearly all actives have a fitted effect of over 30% in size). Summed up: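 Cells (PR-UAS-bla HEK 293T, GripTite) were plated in assay medium containing 2% charcoal-stripped FBS and incubated 6 hr. Test compounds in DMSO were added for 16 hr at 37C. FRET substrate was then loaded for 2 hr at room temperature before fluorescence reading.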
Progesterone receptor (Homo sapiens), sequence (P06401 whole entry, looked up): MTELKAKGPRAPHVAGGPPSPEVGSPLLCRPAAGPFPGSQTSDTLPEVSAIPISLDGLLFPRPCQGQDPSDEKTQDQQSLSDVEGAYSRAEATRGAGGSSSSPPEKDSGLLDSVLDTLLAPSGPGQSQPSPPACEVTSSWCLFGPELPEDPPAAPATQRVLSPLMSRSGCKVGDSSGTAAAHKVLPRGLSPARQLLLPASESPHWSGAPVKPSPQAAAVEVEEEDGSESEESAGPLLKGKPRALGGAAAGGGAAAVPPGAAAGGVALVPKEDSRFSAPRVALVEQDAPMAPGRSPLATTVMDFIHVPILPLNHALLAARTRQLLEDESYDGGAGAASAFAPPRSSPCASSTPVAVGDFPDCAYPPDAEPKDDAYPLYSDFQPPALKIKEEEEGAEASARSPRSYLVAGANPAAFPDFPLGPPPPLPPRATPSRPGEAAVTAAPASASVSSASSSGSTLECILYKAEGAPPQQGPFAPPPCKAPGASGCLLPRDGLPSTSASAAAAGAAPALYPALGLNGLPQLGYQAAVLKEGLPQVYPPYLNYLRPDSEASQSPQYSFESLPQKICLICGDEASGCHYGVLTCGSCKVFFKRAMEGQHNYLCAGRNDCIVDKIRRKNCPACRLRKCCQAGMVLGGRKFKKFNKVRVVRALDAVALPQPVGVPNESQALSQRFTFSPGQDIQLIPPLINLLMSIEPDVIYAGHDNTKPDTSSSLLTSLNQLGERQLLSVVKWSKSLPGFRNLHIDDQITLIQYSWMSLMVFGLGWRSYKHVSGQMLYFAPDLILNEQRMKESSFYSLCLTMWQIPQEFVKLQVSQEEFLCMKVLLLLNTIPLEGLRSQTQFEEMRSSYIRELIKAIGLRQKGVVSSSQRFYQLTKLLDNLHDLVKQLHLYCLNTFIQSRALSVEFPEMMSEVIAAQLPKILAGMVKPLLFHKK
For orientation: qHTS replaces the single test concentration by a dilution series.

Test [2] has the same target. The test can be described thus: qHTS assay to identify small molecule antagonists of the progesterone receptor (PR) signaling pathway (AID 1346795; active = well fitted inhibition curve with a large enough effect in the signal ratio in the repeat runs, not every such curve was filed as active; the % refers to the signal ratio; also: potency is read from the fitted curve at half-maximal effect). Summed up: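 Antagonist mode: compounds tested against 1 nM (final) promegestone stimulation in HEK293T cells expressing PR-UAS-bla reporter, 16 hr at 37C, 5% CO2; beta-lactamase activity detected via B/G FRET substrate after 2 hr at room temperature.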

Test [3] can be described thus: qHTS assay to identify small molecule antagonists of the progesterone receptor (PR) signaling pathway - cell viability counter screen (AID 1346798). Also: series mostly up to about 92 µM; nearly all actives have a fitted effect of over 50% in size. Summed up: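 Counter screen for cytotoxicity: viability of PR-UAS-bla HEK293T cells was measured with CellTiter-Glo luminescence following 16 hr compound exposure in the presence of R5020.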
A short description of test [4]: qHTS assay to identify small molecule agonists of the progesterone receptor (PR) signaling pathway - cell viability counter screen (AID 1346799; calls by dose curve; also: nearly all actives have a fitted effect of over 45% in size). Summed up:
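Cells (PR-UAS-bla HEK293T) are plated at 3,000/well in 2% charcoal-stripped FBS medium, rested 6 hr, dosed and incubated 16 hr at 37C. CellTiter-Glo is then added and luminescence measured after 30 min at room temperature.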

The nature of test [5]: qHTS assay to identify small molecule antagonists of the TGF-beta/Smad signaling pathway - cell viability counter screen (AID 1346824). Also: nearly all actives have a fitted effect of over 50% in size. Summed up:
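SBE-bla HEK 293T cells, incubated overnight, then compound plus 0.25 ng/mL TGF-beta1 (stock added) for 5 hr at 37 C. Viability was read in the same wells by CellTiter-Glo luminescence after 30 min at room temperature.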

The nature of test [6]: qHTS assay to identify small molecule agonists of the TGF-beta/Smad signaling pathway - cell viability counter screen (AID 1346829). Also: top concentration of the series differs between compounds; nearly all actives have a fitted effect of over 45% in size. Summed up:
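Compound-treated SBE-bla HEK 293T cells (5 hr, 37 C) were assessed for viability with CellTiter-Glo in parallel with the reporter read.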

Test [7] is described as follows: qHTS assay to identify small molecule agonists of the TGF-beta/Smad signaling pathway (AID 1346859; active = well fitted activation curve with a large enough effect in the signal ratio in the repeat runs, not every such curve was filed as active; the % refers to the signal ratio; also: series mostly up to about 77 µM). Summed up:
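Reporter line: HEK 293T with stably integrated SBE-controlled beta-lactamase. Compound exposure lasts 5 hr at 37 C and 5% CO2; substrate loading follows for 2 hr at room temperature, with emission read at 460 and 530 nm.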

Test [8] has as its target Thyrotropin-releasing hormone receptor (Homo sapiens) (UniProt P34981). The test can be described thus: qHTS assay to identify small molecule antagonists of the thyrotropin-releasing hormone receptor (TRHR) signaling pathway (AID 1346877; active = well fitted inhibition curve with a large enough effect in the repeat runs, not every such curve was filed as active; also: series mostly up to about 51 µM). Summed up: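 Intracellular calcium fluorescence, read kinetically every second over 3 min, reports TRH-evoked signalling in HEK293 cells carrying TRHR. Test compounds were added 5 min ahead of a 1 nM TRH challenge.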

For test [9] the target is unchanged. The test can be described thus: qHTS assay to identify small molecule agonists of the thyrotropin-releasing hormone receptor (TRHR) signaling pathway (AID 1346891; calls by dose curve;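 also: HEK293 cells expressing TRHR with calcium dye readout; series mostly up to about 58 µM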). Summed up: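 Cells: TRHR-Hek293, seeded and incubated 18 h. Dye loading: 2 h at 37 °C. Compound added from DMSO stock by pin tool. Read-out: kinetic calcium fluorescence over 3 min.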
Test [10] can be described thus: Human pregnane X receptor (PXR) small molecule agonists, qHTS cell viability counter screen (AID 1346977). Also: nearly all actives have a fitted effect of over 50% in size. Summed up: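 Cytotoxicity counter screen run in the same wells as the PXR luciferase assay, using PXR-Luc HepG2 cells in charcoal-stripped serum medium. Viability: CellTiter-Fluor fluorescence after 24hr compound treatment.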
A short description of test [11]: Caspase-3/7 induction in HepG2 cells by small molecules, qHTS assay (AID 1346978). Also: nearly all actives have a fitted effect of over 15% in size. Summed up:
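Wild-type HepG2 cells, 2,000/well, settled 5 hr at 37 C and 5% CO2, then compound-treated for 17 hr; caspase-3/7 activity read by luminescent Caspase-Glo 3/7 after 30 min at room temperature.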

Test [12] in a line: Caspase-3/7 induction in CHO-K1 cells by small molecules, qHTS cell viability counter screen (AID 1346979). Also: nearly all actives have a fitted effect of over 35% in size. Summed up: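 Cytotoxicity counter screen run in parallel with the caspase-3/7 assay: CHO-K1 cells, 16hr compound treatment at 37C, then CellTiter-Fluor for 1hr before fluorescence reading.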
Test [13] can be described thus: Caspase-3/7 induction in CHO-K1 cells by small molecules, qHTS assay (AID 1346980). Also: nearly all actives have a fitted effect of over 15% in size. Summed up: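 Wild-type CHO-K1 cells exposed to compounds for 17hr at 37 C, 5% CO2. Caspase-3/7 activity then measured by Caspase-Glo 3/7 luminescence after 30min at room temperature.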
Test [14] can be described thus: Caspase-3/7 induction in HepG2 cells by small molecules, qHTS cell viability counter screen (AID 1346981). Also: series mostly up to about 92 µM; nearly all actives have a fitted effect of over 30% in size. Summed up: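 HepG2, WT, 2,000 cells/well; 5 hr pre-incubation 37 C/5% CO2; compound pin-transferred from DMSO; 16 hr exposure; CellTiter-Fluor, 1 hr; fluorescence read.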
Test [15] deals with Nuclear receptor subfamily 1 group I member 2 (Homo sapiens) (UniProt O75469). Briefly: Human pregnane X receptor (PXR) small molecule agonists, qHTS assay (AID 1346982). Also: nearly all actives have a fitted effect of over 35% in size. Also: potency is read from the fitted curve at half-maximal effect. Summed up: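 Luciferase signal from ONE-Glo (30 min, room temperature) measured activation of hPXR-driven CYP3A4 reporter expression in PXR-Luc HepG2 cells treated with compounds for 24 hr at 37 C.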
Nuclear receptor subfamily 1 group I member 2 (Homo sapiens), sequence (O75469 whole entry, looked up): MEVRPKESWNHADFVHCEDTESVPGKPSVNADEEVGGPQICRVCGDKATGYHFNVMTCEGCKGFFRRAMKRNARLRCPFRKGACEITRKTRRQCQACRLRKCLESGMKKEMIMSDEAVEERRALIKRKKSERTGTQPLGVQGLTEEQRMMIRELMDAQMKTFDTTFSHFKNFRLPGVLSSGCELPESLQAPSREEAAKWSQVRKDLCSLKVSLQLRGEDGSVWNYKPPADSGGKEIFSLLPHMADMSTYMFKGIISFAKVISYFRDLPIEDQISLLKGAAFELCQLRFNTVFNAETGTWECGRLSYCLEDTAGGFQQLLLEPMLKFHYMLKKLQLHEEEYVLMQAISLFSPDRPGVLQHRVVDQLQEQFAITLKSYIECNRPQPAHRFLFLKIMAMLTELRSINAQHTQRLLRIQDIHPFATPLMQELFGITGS
Test [16] addresses Acetylcholinesterase (Homo sapiens) (UniProt P22303). The test can be described thus: Acetylcholinesterase (AChE) small molecule antagonists: enzyme-based qHTS assay (AID 1347397; calls by dose curve; also: nearly all actives have a fitted effect of over 55% in size). As to conditions: Potency: AChE enzyme activity inhibition. Summed up: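 Recombinant human AChE (50 mU/mL) preincubated with compound 30 min at room temperature; acetylthiocholine plus DTNB then added, and thiocholine formation read colorimetrically after 10 min at room temperature. DMSO served as vehicle control.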

For test [17] the target is unchanged. Briefly: Acetylcholinesterase (AChE) small molecule antagonists: colormetric cell-based qHTS assay (AID 1347395; calls by dose curve; also: nearly all actives have a fitted effect of over 30% in size). Summed up: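 Cells (SH-SY5Y, 2,000 per well) are seeded and left overnight at 37 C. Compound is added for 30 min, then DTNB and acetylthiocholine for a further 90 min at 37 C before absorbance-based thiocholine detection.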

Acetylcholinesterase (Homo sapiens), sequence (P22303 whole entry, looked up): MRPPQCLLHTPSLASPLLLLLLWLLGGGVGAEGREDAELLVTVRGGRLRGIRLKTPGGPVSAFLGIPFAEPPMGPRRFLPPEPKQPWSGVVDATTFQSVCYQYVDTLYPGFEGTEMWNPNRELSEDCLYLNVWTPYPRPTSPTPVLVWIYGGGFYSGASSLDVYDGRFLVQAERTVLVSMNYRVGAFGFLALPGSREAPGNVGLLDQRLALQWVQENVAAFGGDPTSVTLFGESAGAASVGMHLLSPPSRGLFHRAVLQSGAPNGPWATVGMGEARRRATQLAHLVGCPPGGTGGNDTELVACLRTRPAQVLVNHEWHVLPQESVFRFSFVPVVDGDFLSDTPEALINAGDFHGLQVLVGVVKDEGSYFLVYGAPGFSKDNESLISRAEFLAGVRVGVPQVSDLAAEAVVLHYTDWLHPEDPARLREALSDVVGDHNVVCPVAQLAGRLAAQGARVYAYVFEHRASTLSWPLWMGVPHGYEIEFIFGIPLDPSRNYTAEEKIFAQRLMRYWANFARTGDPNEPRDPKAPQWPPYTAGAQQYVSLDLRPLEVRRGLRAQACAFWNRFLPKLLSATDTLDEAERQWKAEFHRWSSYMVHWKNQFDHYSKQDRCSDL
Thyrotropin-releasing hormone receptor (Homo sapiens), sequence (P34981 whole entry, looked up): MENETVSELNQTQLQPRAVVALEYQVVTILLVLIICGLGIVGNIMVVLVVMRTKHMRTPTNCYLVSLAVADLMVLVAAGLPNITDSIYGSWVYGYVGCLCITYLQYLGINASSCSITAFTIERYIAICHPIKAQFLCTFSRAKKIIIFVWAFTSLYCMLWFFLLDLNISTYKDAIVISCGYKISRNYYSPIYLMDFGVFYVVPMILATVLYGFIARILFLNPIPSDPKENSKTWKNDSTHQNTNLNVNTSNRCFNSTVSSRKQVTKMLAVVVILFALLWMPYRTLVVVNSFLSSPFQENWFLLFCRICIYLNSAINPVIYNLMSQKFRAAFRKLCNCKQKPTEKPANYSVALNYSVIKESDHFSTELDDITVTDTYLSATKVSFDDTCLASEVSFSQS

As for `CCOP(=S)(OCC)SCSc1ccc(Cl)cc1`, the Potency entry in test [1], in test [3], in test [4], in test [5], in test [10] and in test [11] was “inactive” each time. The Potency result in test [12], in [13], in test [14] and in test [16] was “inactive” throughout. Moreover, the Potency in test [2] is 4.86 µM (active); in [15] it was 10.9 µM (active). Also, the molecule was classed as inactive in test [6], in test [7], in [8] and in test [9].

On to `CCCCOC(=O)c1ccccc1N`, for which the Potency result in test [1], in test [2], in [3], in test [4], in test [5] and in test [10] was “inactive” in each case. In addition, the Potency entry in [11], in [12], in [13], in test [15], in test [17] and in test [16] was “inactive” in each case. For the same molecule, the molecule was classed as inactive in test [6], in test [7], in [8] and in test [9].

Consider `[As]#[In]`, for which the Potency result in test [1], in test [2], in test [3], in test [4], in [5] and in test [10] was “inactive” throughout. Besides, the Potency result in test [11], in test [12], in test [13], in [14], in [15] and in test [17] was “inactive” throughout. The Potency result in test [16] was “inactive”. The molecule was called inactive in test [6], in test [7], in test [8] and in [9].

In the case of `N#CCNCC#N`, the Potency entry in [1], in test [2], in test [3], in test [4], in test [5] and in test [10] was “inactive” in each case. In addition, the Potency entry in [11], in test [12], in test [13], in test [14], in test [15] and in test [16] was “inactive” throughout. The call in [6], in test [7], in [8] and in [9] was inactive.

For the molecule `CNCC(=O)c1ccc(O)c(O)c1`, the Potency entry in test [1], in [2], in test [3], in [4], in test [5] and in test [10] was “inactive” each time. Besides, the Potency result in [11], in test [12], in [13], in test [14], in [15] and in [17] was “inactive” throughout. In addition, the Potency result in test [16] is “inactive”. In addition, the molecule was classed as inactive in test [6], in test [7], in test [8] and in [9].

Turning to `OC(Cn1cncn1)(c1ccc(F)cc1)c1ccccc1F` (stereo not given), the Potency result in test [1], in test [2], in [3], in [4], in [5] and in [10] was “inactive” throughout. Moreover, the Potency result in [11], in test [12], in test [13], in [14], in test [15] and in test [17] was “inactive” each time. The call in test [6], in [7], in [8] and in test [9] was inactive.

For the molecule `O=C(O)c1cccc(Cl)c1`, the Potency entry in [1], in test [2], in [3], in [4], in [5] and in test [10] was “inactive” each time. In addition, the Potency entry in test [11], in test [12], in [13], in [15], in [17] and in [16] was “inactive” throughout. The molecule was called inactive in test [6], in test [7], in [8] and in [9].

`O=CNC(N1CCN(C(NC=O)C(Cl)(Cl)Cl)CC1)C(Cl)(Cl)Cl` (stereo not given): the Potency entry in test [1], in test [2], in test [3], in test [4], in test [5] and in test [10] was “inactive” throughout. The Potency result in [11], in [12], in test [13], in test [14] and in test [17] was “inactive” in each case. Further, the molecule was classed as inactive in [6], in test [7], in test [8] and in test [9]. For the same molecule, the Potency in [15] is 27.3 µM (active).
